The term AC50 denotes the midpoint of the concentration-response curve, whichever way the signal moves.

Where “and” joins values, the source holds several entries; their conditions need not be identical. Identical values can stand only once. About 4,000 (25%) of roughly 16,000 compounds were called active. Not shown: some 26% with an inconclusive outcome. A selection follows. Unmarked numbers belong to inactive results. The call rests on the fitted dose curve; in most records, active means well fitted curve in the direction sought with a large enough effect; inconclusive means small, poorly fitted or top-dose-only effect, or effect the other way; inactive means no such curve, though single readings can be large or run the other way.

Among the data in PubChem BioAssay AID1851 (National Center for Advancing Translational Sciences (NCATS), 2009) are AC50 and activity, negative = inhibition values, retold here.
On the % scale 0 is the no-effect control and ±100 the full control effect.

Cytochrome P450 2C9 (Homo sapiens), sequence (P11712 whole entry, looked up): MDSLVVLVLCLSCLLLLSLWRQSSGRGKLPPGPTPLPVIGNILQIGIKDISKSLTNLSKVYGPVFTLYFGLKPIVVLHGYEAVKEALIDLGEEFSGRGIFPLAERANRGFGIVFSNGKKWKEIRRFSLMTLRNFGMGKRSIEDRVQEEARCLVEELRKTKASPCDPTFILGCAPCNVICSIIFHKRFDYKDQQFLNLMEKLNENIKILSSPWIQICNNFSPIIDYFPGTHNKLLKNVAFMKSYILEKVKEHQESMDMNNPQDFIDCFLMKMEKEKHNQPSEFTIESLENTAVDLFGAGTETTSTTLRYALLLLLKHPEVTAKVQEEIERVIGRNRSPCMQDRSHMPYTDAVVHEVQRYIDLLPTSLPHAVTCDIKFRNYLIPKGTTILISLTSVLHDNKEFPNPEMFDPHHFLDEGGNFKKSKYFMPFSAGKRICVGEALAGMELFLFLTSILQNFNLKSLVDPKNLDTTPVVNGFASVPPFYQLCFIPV

This experiment concerns the target Cytochrome P450 2C9 (Homo sapiens) (UniProt P11712). The experiment is described as follows: Cytochrome panel assay with activity outcomes. As to conditions: recombinant CYP, pro-luciferin dealkylation, luminescence, p450-cyp2c9; series mostly up to 57.1 µM.
For `c1ccc(SCCc2ccncc2)cc1`, the AC50 was 1.12 µM (active) and 1.26 µM (active).
With `CCc1ccc(NC(=O)CS(=O)CC(=O)NCCCc2ccccc2)cc1` (stereo not given), the concentration at half-maximal activity (AC50) was 0.794 µM (active).
On the same count and under the same terms, the same measure for `c1ccc(C(c2ccccc2)N2CCCC3(CCNCC3)C2)cc1`: “inactive”; for `NCCCC(=O)O`: “inactive”.
Same read-out and setting: the same measure for `C1=C(CN2CCOCC2)COc2c1cccc2OC[C@@H]1CNCCO1`: “inactive”; for `O=C(O)c1ccc(Sc2nnnn2-c2ccccc2)c([N+](=O)[O-])c1`: “inactive”.
The same measure, in the same setting: for `CS(=O)(=O)Nc1cccc(-c2cncnc2NCc2ccccc2)c1` the value was 0.398 µM (active); for `O=C(c1ccco1)N1CCC2(CC1)CN(c1ccc(-c3ccccc3)cc1)C2`, “inactive”; for `O=C(/C=C/c1ccco1)Nc1ccc(Oc2ccccc2)cc1`, 5.01 µM (active).
For the compound `CCCC[C@H](CC)CN1CN(C[C@@H](CC)CCCC)CC(C)(N)C1`, the activity, negative = inhibition is -3.68% [at 25.6 µM].
In the case of `COC(=O)[C@@H]1C[C@H]1[C@@H](NC(=O)Oc1ccc(F)cc1)c1ccccc1`, the AC50 was 3.98 µM (active).
Turning to `FC(F)(F)c1cc(CN2CCCC3(CCNCC3)C2)cc(C(F)(F)F)c1`, the AC50 result was “inactive”.
For the compound `COc1ccc(/C=N/NC(=O)C2CCN(c3ncc(C(F)(F)F)cc3Cl)CC2)cc1`, the AC50 entry was “inactive”.
On to `O=C(O)C(=O)/C=C(\O)c1ccc(Br)cc1`, for which the activity, negative = inhibition is -19.1% [at 11.4 µM].
On to `CCNc1ncc2nc(C)c(=O)n(Cc3cccc(OC)c3)c2n1`, for which the AC50 is 15.8 µM (active).
For the compound `O=C(CSc1nc2ccccc2o1)Nc1nc2ccccc2s1`, the AC50 is 3.98 µM (active).
Same read-out and setting: the same measure for `C[N+](C)(CCCCCC[N+](C)(C)CCCN1C(=O)c2cccc3cccc(c23)C1=O)CCCN1C(=O)c2cccc3cccc(c23)C1=O`: “inactive”; for `Cc1ccc(NC(=O)C2CCN(S(C)(=O)=O)CC2)cc1`: “inactive”; for `COc1cccc(C(=O)N(Cc2ccccc2)Cc2cc3cc4c(cc3[nH]c2=O)OCCO4)c1`: 10 µM (active).
Still for that read-out and setting: the same measure for `CCc1nc(SCC(=O)c2ccc(Cl)s2)c2oc3ccccc3c2n1`: 1.12 µM (active); for `Cc1ccc(C(=O)N/N=C/c2ccc(S(=O)(=O)O)o2)c(Cl)c1`: “inactive”; for `CCN1CCN(C(=O)N[C@H](C(=O)N[C@@H]2C(=O)N3C(C(=O)O)=C(CSc4nnnn4C)CS[C@@H]23)c2ccc(O)cc2)C(=O)C1=O`: “inactive”.
With `C[C@@H]1NC(=O)C/C=C\[C@@H](C)[C@@H]2C=C[C@H](O)[C@@H](COC(=O)[C@H](C)NC(=O)C/C=C\[C@@H](C)[C@@H]3C=C[C@H](O)[C@@H](COC1=O)O3)O2`, the activity, negative = inhibition was 5.32% [at 11.4 µM].
Consider `CNC(=O)[C@@H]1O[C@@H](n2cnc3c(NCc4cccc(I)c4)ncnc32)[C@H](O)[C@@H]1O`, for which the AC50 result is “inactive”.
Regarding `CCOC(=O)c1c(-c2ccc(C)o2)csc1NC(=S)NC(=O)N(C)C`, the AC50 is 10 µM (active).
With `COc1cccc(N(CC(=O)Nc2cccc(C(C)=O)c2)S(C)(=O)=O)c1`, the AC50 was 25.1 µM (active).
On to `C[C@H](CCC(=O)NCC(=O)O)[C@H]1CC[C@H]2[C@H]3[C@@H](C[C@@H](O)[C@]12C)[C@]1(C)CC[C@H](O)C[C@@H]1C[C@@H]3O`, for which the activity, negative = inhibition was -14.1% [at 25.6 µM].
For `Cn1c2c(c(=O)n(C)c1=O)[C@@H]1c3c(ccc4ccccc34)OC[C@@H]1CO2`, the concentration at half-maximal activity (AC50) was 12.6 µM (active).
Still for that read-out and setting: for `Fc1ccc(C2CC(c3ccco3)=NN2c2ccccc2)cc1` (stereo not given) the value was 1.41 µM (active).
The same measure, in the same setting: the same measure for `CCCOc1ccccc1-c1nc2n[nH]nc2c(=O)[nH]1`: “inactive”; for `CC(C)NC(=O)N1CC2(CCN(C(=O)c3ccco3)CC2)C1`: “inactive”.
For `COc1ccc(S(=O)(=O)N2CCC(NC(=O)Nc3ccc(C)cc3)CC2)cc1`, the AC50 result is “inactive”.
Still for that read-out and setting: for `CCOc1cc(CNCCc2ccc(S(N)(=O)=O)cc2)cc(Cl)c1OCc1ccccc1` the value was 12.6 µM (active).
As for `CCCC1c2c(ccc3ccccc23)Oc2ccc3ccccc3c21`, the activity, negative = inhibition is -4.51% [at 11.4 µM].
For the compound `COc1ccc(/C=C(/C(=O)Nc2ccccc2C(=O)NC(C)C)c2ccccc2)cc1`, the half-maximal activity concentration (AC50) is 10 µM (active).
With `C[C@@H]1CC[C@@H]2C(=O)N3[C@@H](CC[C@@H](C)[C@@H]3c3ccc(-c4ccco4)cc3)C(=O)N2[C@H]1c1ccc(-c2ccco2)cc1`, the activity, negative = inhibition was -27.5% [at 11.4 µM].
Still for that read-out and setting: for `C/C(CCN1CCc2nc(-c3ccccc3)c(-c3ccccc3)cc2C1)=N\O[C@@H](C)CN1CCCCc2nc(C)c(C)cc21` the value was 2.2% [at 11.4 µM].
As for `O=C(c1cc(C(F)(F)F)cc(C(F)(F)F)c1)N1CCC2(CC1)CN(Cc1ccccc1)C2`, the AC50 result was “inactive”.
Still for that read-out and setting: the same measure for `Cc1cccc(NC(=O)Cn2cccc2)c1`: “inactive”.
Same read-out and setting: the same measure for `CC(=O)Oc1ccc2ccccc2c1C(NC(=O)Cc1ccccc1)c1ccc(Cl)cc1` (stereo not given): 1.78 µM (active); for `COc1ccc(N2CCN(C(CNC(=O)C3CCCCC3)c3cccnc3)CC2)cc1` (stereo not given): “inactive”.
For the compound `C[C@@H](c1ccccc1)N1C(=O)[C@H]2[C@@H]3[C@H](O)C=CC(=O)[C@H]3CC[C@H]2C1=O`, the activity, negative = inhibition is 3.06% [at 11.4 µM].
On to `CCn1nccc1C(=O)Nc1nc2ccccc2n1CCN1CCCCC1`, for which the AC50 result was “inactive”.
For `c1ccc2c(c1)CCCc1cc(NCCN3CCOCC3)nnc1-2`, the activity, negative = inhibition was 8.78% [at 25.6 µM].
Still for that read-out and setting: the same measure for `O=C(O)/C(Cc1ccc([N+](=O)[O-])cc1)=N/O`: -14.2% [at 11.4 µM].
On to `COc1ccc(C(=O)N2CCC[C@@]3(CCN(c4cccc(-c5ccccc5)c4)C3)C2)cc1`, for which the AC50 result is “inactive”.
Regarding `COc1ccc(-c2nc3cnc(N4CCN(C)CC4)nc3n(C)c2=O)cc1`, the AC50 result was “inactive”.
Same read-out and setting: the same measure for `Cc1cc(C)n(-c2nc(NCC(C)O)c3c4c(sc3n2)COC(C)(C)C4)n1` (stereo not given): 15.8 µM (active).
As for `CCN1C(=O)[C@H]2[C@H]3[C@H](O)[C@H](O)C/C(=N/OC[C@@H](C)[C@H](OCc4ccccc4)C(C)C)[C@@H]3CC[C@@H]2C1=O`, the activity, negative = inhibition was 19.1% [at 11.4 µM].
With `O=C(NNS(=O)(=O)c1ccc(Cl)cc1)c1cnn(-c2ccccc2)c1-n1cccc1`, the AC50 is 1.78 µM (active).
On the same count and under the same terms, for `O=C(CCCc1ccccc1)N1CCN(c2ccc([N+](=O)[O-])cc2)CC1` the value was “inactive”.
Consider `CN(Cc1ccco1)c1ccnc(-c2cccnc2)n1`, for which the activity, negative = inhibition was 16.4% [at 2.29 µM].
As to `CO[C@@H]1COC(=O)[C@H](Cc2ccccc2)NC(=O)C/C=C\[C@@H](C)[C@H](OC)COC(=O)[C@@H](C)NC(=O)C/C=C\[C@H]1C`, the activity, negative = inhibition is -11.8% [at 11.4 µM] and -14.5% [at 11.4 µM].
On the same count and under the same terms, the same measure for `CNC[C@@H](SC)c1ccc(O)c(O)c1`: 0.961% [at 11.4 µM].
On to `N#Cc1c(-c2ccc(Cl)cc2)nc2n(c1=O)CCCS2`, for which the AC50 is 12.6 µM (active).
As to `c1ccc2c[n+](Cc3ccnc4ccccc34)ccc2c1`, the activity, negative = inhibition was -6.16% [at 11.4 µM].
On to `CN(C)Cc1ccccc1-c1cc(-n2ccnc2)ncn1`, for which the activity, negative = inhibition is -14.3% [at 2.29 µM].
With `C#CCOCCCC(=O)O`, the activity, negative = inhibition was 14.4% [at 11.4 µM].
For `Cc1ccc(/C=C2\SC(=S)N(CCCC(=O)Nc3ccccn3)C2=O)cc1`, the AC50 was 5.01 µM (active).
The same measure, in the same setting: for `COc1ccc(C(=O)Nc2nc3c(s2)Cc2cc(OC)ccc2-3)cc1` the value was 5.62 µM (active).
